The record followed here is PubChem BioAssay (NCATS).

The structures appear in SMILES notation. Records with an inconclusive call do not appear. Active and inactive are the calls of the source. The call rests on the fitted dose curve; in most records, active means well fitted curve in the direction sought with a large enough effect; inconclusive means small, poorly fitted or top-dose-only effect, or another doubt; inactive means no such curve, though single readings can be large; an effect the other way counts as inactive or inconclusive.

The nature of assay [1]: Quantitative High-Throughput drug screen in 47 multiple myeloma cell lines against the NCATS MIPE library collection: FR4_PLB cell viability assay (AID 1918924; further: nearly all actives have a fitted effect of over 35% in size; further: potency means the concentration at half of the fitted maximal effect). Summed up: (§1)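 qHTS of the MIPE 4.0 collection: 500 myeloma cells/well, 48 h drug exposure at 37C in 5% CO2, then CellTiter-Glo for 5 min at room temperature before luminescence reading.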
Assay [2] can be described thus: Quantitative High-Throughput drug screen in 47 multiple myeloma cell lines against the NCATS MIPE library collection: Delta47_JCRB cell viability assay (AID 1918925; further: nearly all actives have a fitted effect of over 45% in size; further: potency means the concentration at half of the fitted maximal effect). In short, it runs like this:
(§2)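 Luminescent ATP measurement with CellTiter-Glo gives viability, scaled between DMSO-only wells (100%) and media-only wells (0%). Cells, 500 per well, faced library compounds for 48 hours at 37C.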

Assay [3] is described as follows: Quantitative High-Throughput drug screen in 47 multiple myeloma cell lines against the NCATS MIPE library collection: EJM_DSMZ cell viability assay (AID 1918926; further: nearly all actives have a fitted effect of over 30% in size; further: potency means the concentration at half of the fitted maximal effect). Summed up:
as §2

Assay [4] is described as follows: Quantitative High-Throughput drug screen in 47 multiple myeloma cell lines against the NCATS MIPE library collection: AMO1_DSMZ cell viability assay (AID 1918927; further: nearly all actives have a fitted effect of over 30% in size; further: potency means the concentration at half of the fitted maximal effect). In short, it runs like this: as §2
The nature of assay [5]: Quantitative High-Throughput drug screen in 47 multiple myeloma cell lines against the NCATS MIPE library collection: ARP1_JJKsccF8 cell viability assay (AID 1918928; further: nearly all actives have a fitted effect of over 40% in size; further: potency means the concentration at half of the fitted maximal effect). In short, it runs like this:
(§3)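 Each line was plated at 500 cells/well and treated 48 h with library drugs. Viability came from CellTiter-Glo luminescence relative to DMSO and cell-free medium controls.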

The nature of assay [6]: Quantitative High-Throughput drug screen in 47 multiple myeloma cell lines against the NCATS MIPE library collection: ARD_JJKsccE7 cell viability assay (AID 1918929; further: potency means the concentration at half of the fitted maximal effect). In short, it runs like this: as §2
Assay [7] can be described thus: Quantitative High-Throughput drug screen in 47 multiple myeloma cell lines against the NCATS MIPE library collection: KMM1_JCRB cell viability assay (AID 1918960). Further: nearly all actives have a fitted effect of over 30% in size. Further: potency means the concentration at half of the fitted maximal effect. Summed up:
as §3

Assay [8] is described as follows: Primary redox qHTS assay for identification of artifact compounds. (AID 1845223). Summed up:
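Redox-cycling detection via DTT (250 uM final) oxidation coupled to Amplex Red (25 uM)/HRP (250 mU/mL) in HBSS. 15 min preincubation plus 30 min after DTT, room temperature. Ex/Em 525/598 nm; 4-parameter Hill fit against DMSO and 10 uM DA3003.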
(qHTS replaces the single test concentration by a dilution series.)

Assay [9] is described as follows: Quantitative High-Throughput drug screen in 47 multiple myeloma cell lines against the NCATS MIPE library collection: Karpas620_DSMZ cell viability assay (AID 1918959). Further: nearly all actives have a fitted effect of over 30% in size. Further: potency means the concentration at half of the fitted maximal effect. Summed up: as §1
Assay [10] can be described thus: Quantitative High-Throughput drug screen in 47 multiple myeloma cell lines against the NCATS MIPE library collection: Karpas417_ECACC cell viability assay (AID 1918961). Further: potency means the concentration at half of the fitted maximal effect. The conditions noted are these: Karpas417 myeloma viability, CellTiter-Glo ATP luminescence, 48 h; viability (% of DMSO): at 45.8 µM (top of the series). In short, it runs like this: as §2
For orientation: ATP-based viability assays read luminescence as a measure of living cells.

Consider `COc1ccc2c(c1)CC[C@H]1[C@@H]2CC[C@]2(C)[C@@H](NCCCCCCN3C(=O)C=CC3=O)CC[C@H]12`, for which the Potency result in assay [1], in assay [2], in assay [3], in assay [4], in assay [5] and in assay [6] was “inactive” each time. Moreover, the Potency result in [7] was “inactive”.

As to `CN(C)CCN(C)C(=O)c1ccc(NC(=O)Nc2ccc(-c3nc(N4CCOCC4)c4ccn(CC(F)(F)F)c4n3)cc2)cc1`, the Potency in assay [1] is 0.0372 µM (active); in assay [2], 0.0264 µM (active); in [3], 0.209 µM (active); in assay [4], 0.418 µM (active); in [5] it was 0.0264 µM (active); in assay [6], 0.0235 µM (active).

Turning to `Cn1cnc(-c2cc3nccc(Oc4ccc(NC(=S)NC(=O)Cc5ccccc5)cc4F)c3s2)c1`, the molecule was classed as inactive in assay [8]. For the same molecule, the Potency in assay [6] is 18.7 µM (active).

With `Cc1ccccc1C(C(=O)NC1CCCCC1)N(C(=O)CNc1ccc(C#N)cc1)c1cccc(F)c1` (stereo not drawn), the result in [8] was inactive. For the same molecule, the Potency result in [6] and in assay [7] was “inactive” in each case.

In the case of `COc1cc2ncnc(Nc3cc(Br)c(O)c(Br)c3)c2cc1OC`, in [8], the molecule was called inactive. In addition, the Potency is 0.003 µM (active) in assay [3], 1.32 µM (active) in [5] and 13.2 µM (active) in [6].

On to `COC(=O)N1CCN(Cc2cccc(NC(=O)Nc3ccc(C)nc3)c2F)CC1`, for which, in [8], the call was inactive. Also, the Potency result in [3], in assay [5], in [6], in assay [9] and in assay [7] was “inactive” each time. Further, in assay [10], the Potency is 0.0047 µM (active).

Consider `CC[C@H](C)C(=O)O[C@H]1C[C@H](O)C=C2C=C[C@H](C)[C@H](CC[C@@H](O)C[C@@H](O)CC(=O)O)[C@H]21`, for which the Potency result in [1], in [2], in [3], in assay [4], in [5] and in assay [9] was “inactive” each time. For the same molecule, the Potency result in [7] is “inactive”.

As for `CCN1C[C@H](C)n2c(c(O)c3c(=O)n(Cc4ccc(F)c(Cl)c4)nc(C(=O)NC)c32)C1=O`, the outcome in assay [8] was inactive. In addition, the Potency result in assay [3], in assay [4], in [5], in [6] and in [7] was “inactive” each time. For the same molecule, in assay [9], the Potency is 0.0066 µM (active).

For `CC(=O)OCC(=O)[C@@]12OC(C)(C)O[C@H]1C[C@H]1[C@@H]3C[C@H](F)C4=CC(=O)C=C[C@]4(C)[C@@]3(F)[C@@H](O)C[C@@]12C`, the Potency result in [1], in [2], in assay [3], in assay [4] and in [9] was “inactive” throughout. Besides, the Potency in [5] is 0.0264 µM (active).

For the molecule `COc1nccc(-c2c(-c3ccc(F)cc3)ncn2C2CCNCC2)n1`, the result in assay [8] was inactive. Besides, the Potency result in [3], in [4], in [9] and in assay [7] was “inactive” each time.

As to `CCOC(=O)[C@H](CCc1ccccc1)N[C@@H](C)C(=O)N1CCCC1C(=O)O` (stereo partly drawn), the Potency entry in [1], in assay [2], in assay [3], in assay [4], in assay [5] and in assay [6] was “inactive” in each case. Moreover, the Potency result in [9] and in assay [7] was “inactive” in each case.

For `O=C(Nc1cccc(C(F)(F)F)c1)Nc1cc(S(=O)(=O)NC2CC2)ccc1-c1ccsc1`, in assay [8], the molecule was classed as inactive. In addition, the Potency entry in [3], in assay [6] and in assay [7] was “inactive” in each case.

In the case of `C[C@@H]1C[C@H]2[C@@H]3CCC4=CC(=O)C=C[C@]4(C)[C@@]3(F)[C@@H](O)C[C@]2(C)[C@@]1(O)C(=O)CO`, the Potency result in [1], in [2], in [3], in assay [4] and in [9] was “inactive” throughout. Further, the Potency in assay [5] is 0.0235 µM (active); in assay [6] it was 0.0093 µM (active); in assay [10] it was 0.0418 µM (active).

Consider `O=C(c1ccc(C(=O)N2CCC(N3CCCC3)CC2)c(Nc2ccccc2)c1)N1CCC(N2CCCC2)CC1`, for which the Potency result in assay [1], in [2], in [4], in assay [6], in [9] and in [7] was “inactive” throughout. Also, the Potency in assay [3] is 14.8 µM (active); in assay [5], 5.26 µM (active).

As to `N#CC(c1ccnc(NCCc2cccnc2)n1)c1nc2ccccc2s1` (stereo not drawn), the Potency in assay [1] was 20.9 µM (active); in assay [2], 11.8 µM (active); in assay [3], 18.7 µM (active); in [4], 6.62 µM (active); in [5], 18.7 µM (active); in [6] it was 6.62 µM (active). Besides, the Potency in [9] was 9.35 µM (active); in assay [7] it was 4.69 µM (active).

For the molecule `COc1cc(CNC(=O)CCCCC=CC(C)C)ccc1O`, the Potency entry in assay [1], in assay [2], in assay [4], in assay [5], in [6] and in assay [9] was “inactive” in each case. Also, in assay [7], the Potency entry was “inactive”. In addition, in assay [3], the Potency was 10.5 µM (active).
